High-throughput results from PubChem.
Hits are enriched below; roughly 2.6% of the tested compounds scored in any of these assays.
ClpP mod: qHTS Assay for Activators of ClpP; ATP-dependent Clp protease proteolytic subunit (Bacillus subtilis (strain 168)), P80244; purified B. subtilis ClpP, FRET peptide cleavage, 20 min; Potency, µM (titrated, usually from 57.5 µM), for the others: at the top dose activity change, negative = active; 340,000 tested, 1.9% active; AID 651965, 2013; active = well fitted falling curve with a large enough effect; inconclusive = small, poorly fitted or top-dose-only effect; inactive = no such curve, though single readings can be large or run the other way; also: potency is read from the fitted curve at half-maximal effect; the source files actives as falling curves though it sought activators and does not explain the sign; nearly all actives have a fitted effect of over 65% in size
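FRET quenching reversal measured ClpP activation: 10 microg/mL B. subtilis ClpP at pH 8 with the FRET-FV decapeptide, read at 430 nm after 320 nm excitation. The 20-min minus 0-min signal was scaled between DMSO/no-enzyme wells and ADEP (5.8 microM final).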
TRPV1 agonist: activates the human vanilloid receptor TRPV1 | TRPV1-expressing cells, Fluo-8 calcium influx, agonist mode | activation, % at 8.33 µM | 320,000 tested, 0.19% active | AID 540275; in the data active = activation above about 80%; inconclusive = between about 30% and that limit; also: 0% is about no effect
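Cells expressing TRPV1 were dye-loaded with Fluo-8 and read kinetically: 10 s baseline, 3 min after compound (agonist portion), then 2 min after EC20 capsaicin (allosteric enhancer portion). Calcium-bound dye fluorescence at 480/520 nm.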
KCNH2 3.1 block: inhibitors of human KCNH2 3.1 potassium channel isoform. U2OS KCNH2 3.1, thallium flux FluxOr; active compounds read low. 340,000 tested, 0.95% active. activity change, % (tested at about 1.8 µM);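 active = maximum activity change below -70%; inconclusive = maximum activity change from -70% to -50%; inactive = maximum activity change above -50%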;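 also: thallium influx rate constant from kinetic fluorescence after stimulation buffer; % is scaled to controls: 0 for no effect and ±100 for the full control effect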
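Virally transduced U2OS (3.1 isoform, 4 h infection in dark at RT) → overnight 37 C → FluxOr + Red40 in HBSS/HEPES, 45 min → stimulation buffer, 2 min kinetic read → rate constant vs DMSO controls.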
hERG WT inh: inhibitors of human wildtype KCNH2 potassium channel; Q12809; U2OS, BacMam KCNH2, thallium flux FluxOr; active compounds read low; activity change, % at 1.84 µM; 340,000 tested, 0.37% active; AID 720551;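 active = maximum activity change below -70%; inconclusive = maximum activity change between -70% and -50%; inactive = maximum activity change above -50%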; also: % is scaled to controls: 0 for no effect and ±100 for the full control effect
Target sequence (Q12809 whole entry, looked up): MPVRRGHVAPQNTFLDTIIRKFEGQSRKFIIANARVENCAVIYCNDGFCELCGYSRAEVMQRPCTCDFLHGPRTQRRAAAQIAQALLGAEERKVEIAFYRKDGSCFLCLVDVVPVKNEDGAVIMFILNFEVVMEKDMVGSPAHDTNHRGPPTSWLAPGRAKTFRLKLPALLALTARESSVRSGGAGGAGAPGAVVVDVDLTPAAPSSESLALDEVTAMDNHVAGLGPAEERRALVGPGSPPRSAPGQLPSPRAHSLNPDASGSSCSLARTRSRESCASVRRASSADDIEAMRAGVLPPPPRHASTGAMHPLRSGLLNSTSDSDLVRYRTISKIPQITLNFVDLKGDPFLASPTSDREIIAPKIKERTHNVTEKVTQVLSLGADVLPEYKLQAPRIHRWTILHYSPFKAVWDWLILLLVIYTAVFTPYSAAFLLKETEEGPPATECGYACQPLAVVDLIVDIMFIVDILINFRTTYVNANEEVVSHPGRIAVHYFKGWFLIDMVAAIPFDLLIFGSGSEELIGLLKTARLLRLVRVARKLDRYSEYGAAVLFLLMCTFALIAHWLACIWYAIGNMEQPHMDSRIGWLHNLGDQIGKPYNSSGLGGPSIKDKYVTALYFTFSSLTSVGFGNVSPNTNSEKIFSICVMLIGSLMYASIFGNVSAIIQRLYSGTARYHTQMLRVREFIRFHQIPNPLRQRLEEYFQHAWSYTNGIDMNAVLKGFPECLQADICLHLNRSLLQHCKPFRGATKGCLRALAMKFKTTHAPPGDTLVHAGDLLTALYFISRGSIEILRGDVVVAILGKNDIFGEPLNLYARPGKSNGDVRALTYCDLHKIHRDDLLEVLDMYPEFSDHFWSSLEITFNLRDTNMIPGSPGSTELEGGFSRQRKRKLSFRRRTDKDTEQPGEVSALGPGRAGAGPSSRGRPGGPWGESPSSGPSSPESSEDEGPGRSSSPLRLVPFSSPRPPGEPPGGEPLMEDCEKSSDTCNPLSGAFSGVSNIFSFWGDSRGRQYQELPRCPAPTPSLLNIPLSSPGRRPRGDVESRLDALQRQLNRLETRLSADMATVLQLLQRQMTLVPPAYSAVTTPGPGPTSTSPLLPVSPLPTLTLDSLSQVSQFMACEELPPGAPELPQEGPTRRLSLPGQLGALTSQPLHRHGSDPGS
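U2OS cells were transduced with wild-type KCNH2 virus (2.03 x 10^8 / mL) for 4 h at room temperature, then cultured overnight at 37 C. Thallium flux was read with FluxOr dye. Rate constants were normalized to DMSO controls.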
p53 reactivation: re-activators of mutant p53; H1299 p53-A138V BP100-luciferase reporter, luminescence, 24 h; 320,000 tested, 0.063% active; AID 504706; Potency, µM (doses to about 92.2 µM), without a hit: at the highest dose activity change, positive = activation, hits mostly activators; active = well fitted activation curve with a large enough effect; inconclusive = small, poorly fitted or top-dose-only effect; inactive = no such curve, though single readings can be large or run the other way; also: potency is read from the fitted curve at half-maximal effect; % of control where 0% means no effect; nearly all actives have a fitted effect of over 45% in size
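p53-null H1299 cells stably carrying temperature-sensitive p53-A138V and a BP100-luciferase reporter were pinned with compounds (4-point, 1:5 series) and held 24 hrs at 37 deg C. Luminescence was read 10 min after detection reagent.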
TRPV1 PAM: enhances activation of the human vanilloid receptor TRPV1; TRPV1-expressing cells, Fluo-8 calcium influx, capsaicin EC20 potentiation; potentiation, % at 8.33 µM; 320,000 tested, 0.02% active; AID 540277; in the data active = potentiation above about 80%; inconclusive = between about 30% and that limit; also: 0% is about no effect
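TRPV1-expressing cells were cultured overnight at 35.5C and loaded with Fluo-8 calcium dye for 40 to 90 min at room temperature. After a 10 s baseline, compound was added and calcium influx was read kinetically for 3 min (ex 480/em 520 nm).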
* hit, by the source's call; ? = inconclusive; . = not tested or not shown; ! = not active in a repeat.

SMILES | ClpP mod | TRPV1 agonist | KCNH2 3.1 block | hERG WT inh | p53 reactivation | TRPV1 PAM
O=C(CSc1nnc(CCCN2C(=O)c3cccc4cccc(c34)C2=O)n1-c1ccccc1)N1CCN(CCO)CC1 | 14.1µM* | -2.5 | 7.0 | 4.3 | -3.3% | 4.5
Cc1cccc(CNC(=O)c2ccccc2N)c1 | 8.91µM* | 25.0 | 2.6 | 6.3 | ? | -14.1
CCNC(=O)C1(C)CCCN(C(=O)c2sc(-c3ccccc3)nc2C)C1 (configuration not stated) | -1.5% | . | . | . | . | .
O=c1nc2n(CCO)c3ccccc3cc-2c(=O)[nH]1 | 31.6µM* | . | 2.5 | -12.9 | . | .
CCS(=O)(=O)N1CCC(C(=O)Oc2ccccc2Br)CC1 | 28.2µM* | 5.0 | -7.4 | 4.5 | . | 11.7
O=C(COC(=O)c1ccc(-n2cnnn2)cc1)c1ccc(Br)cc1 | -1.7% | -6.6 | -83.2* | ? | 13.8% | -0.3
O=C1NC[C@H](CCCCN2CCN(CCC3CCCCC3)C(=O)C2=O)N(CC2CCCCC2)C1=O | -0.7% | . | . | . | . | .
Nc1ccc(Sc2cnn(-c3ccccc3)c(=O)c2Cl)cc1 | 20µM* | -7.3 | -1.3 | 6.4 | 6.3% | -36.0
O=C(c1cc(-c2ccc(Cl)cc2)n(-c2ccc(Cl)cc2)n1)N1CCOCC1 | -0.3% | ? | -97.6* | -70.3* | 1.0% | -16.1
O=C(N/N=C/c1ccco1)c1cccc(N2CCCC2=O)c1 | 28.2µM* | -2.6 | -11.7 | -0.9 | ? | 5.8
CN1CC=C2C(C#N)=C(N)C(C#N)(C#N)[C@H](c3cccs3)[C@H]2C1 | -4.8% | 1.9 | -2.4 | -29.8 | 18.8% | -0.4
N#C/C(=C/c1ccc2c(c1)OCO2)C(=O)NCCc1c[nH]c2ccccc12 | -0.4% | 11.1 | -73.7* | -9.6 | -9.1% | 8.7
O=c1[nH]c2cc3c(cc2cc1CN(CCCO)Cc1nnnn1Cc1ccc(F)cc1)OCO3 | 31.6µM* | -3.3 | -1.7 | -2.0 | 16.1% | -6.8
CCc1nc2ccc(C(=O)NCCc3ccccn3)cn2c1N(CCC(C)C)CCN(C)C | 0.9% | . | . | . | . | .
CCCCCCCOc1ccc(CC(=O)NO)cc1 | -5.4% | . | . | . | . | .
CC(=O)Nc1c(C(=O)Nc2ccc3c(c2)OCO3)oc2ccccc12 | -1.2% | ? | 6.2 | -72.3* | ? | -12.9
C(=C\c1ccnc2ccccc12)/c1ccc2c(c1)OCO2 | -19.6% | . | . | . | . | .
CC/C(C)=N/Nc1cccc([N+](=O)[O-])c1 | -0.8% | 4.2 | -93.1* | -8.5 | -1.9% | 0.8
Cc1cc(C)cc(NC(=O)Cn2c(C(F)(F)F)nc3ccccc32)c1 | 0.7% | . | . | . | . | .
CCOC(=O)Nc1ccc2c(c1)C(=NNC(=S)NC)c1ccccc1-2 | 1.4% | . | -10.2 | -3.5 | . | .
CC(C)COc1ccc(C(=O)Nc2cc3nn(-c4ccccc4)nc3cc2Cl)cc1 | -14.2% | . | . | . | . | .
COc1ccc(-c2sc3ccccc3c2-c2ccc(OC)cc2F)cc1 | 4.5% | . | . | . | . | .
CC(Oc1cccc(F)c1)c1ccnc2nc(/N=C/N(C)C)nn12 (configuration not stated) | . | 5.8 | 11.2 | -8.3 | -5.6% | -5.4
CCC1CCCCN1C(=O)CSc1n[nH]c(-c2ccccc2Cl)n1 (configuration not stated) | -0.6% | . | . | . | . | .
COc1ccc(/C=N/NC(=O)c2cccnc2)cc1CN1CCCc2ccccc21 | . | ? | 3.3 | -4.3 | -7.1% | -4.7
SMILES | ClpP mod | TRPV1 agonist | KCNH2 3.1 block | hERG WT inh | p53 reactivation | TRPV1 PAM
CC(=O)c1c(OCC(=O)O)ccc2c(C)cc(=O)oc12 | ? | 0.0 | -117.0* | 2.4 | . | -9.4
CCC(Sc1nc2ccncc2[nH]1)C(=O)Nc1cc(C)ccc1C (configuration not stated) | -2.0% | . | . | . | . | .
O=C(NCC1CCCO1)C(=O)N/N=C/c1ccc(O)c(Cl)c1 (configuration not stated) | . | 0.8 | -38.1 | -225.2* | 0.2% | -11.0
Cc1nn(-c2ccc(F)cc2)c2c1cc(C#N)c1nc3ccccc3n12 | 15.8µM* | -2.7 | -20.7 | -1.2 | -7.7% | 1.6
CCO/C=C1/C(=O)N(c2ccc(OC)cc2)C(=O)c2ccccc21 | 3.8% | -0.3 | -0.9 | -13.1 | -3.0% | -2.7
COc1ccc(N2CCN(c3ccnc4cc(Cl)ccc34)CC2)cc1 | . | 10.4 | -80.6* | 6.9 | -8.4% | -19.7
CC(C)(C)OC(=O)[C@H](Cc1ccccc1)NC(=O)c1ncn2c1c(=O)[nH]c1ccc(Br)cc12 | 7.94µM* | . | -6.7 | 0.1 | . | .
NC(=O)CSc1nnc(-c2cc(-c3cccs3)nc3ccccc23)o1 | 25.1µM* | 20.6 | 4.9 | 3.4 | -1.4% | -15.0
O=C(NC1CCCc2ccccc21)c1ccccc1 (configuration not stated) | -2.8% | 16.1 | -18.2 | -0.5 | -1.4% | -13.0
CC(C)n1nnnc1C1c2ccccc2C(=O)N1Cc1ccccc1 (configuration not stated) | 1.2% | . | . | . | . | .
COc1ccc(S(=O)(=O)N2CCCCC2)cc1C(=O)N1CCCCCC1 | 14.1µM* | . | -8.3 | 2.5 | . | .
CCCn1c(N)c(N(CCOC)C(=O)c2cc3c(s2)CCC(CC)C3)c(=O)[nH]c1=O (configuration not stated) | 12.6µM* | 2.0 | -6.3 | -18.1 | -13.1% | 5.5
COc1ccc(CNc2nc3nc(C)c(Cl)c(C)n3n2)cc1 | . | -0.5 | 15.5 | 3.6 | 13.8% | ?
CCc1ccc(C2=CC(c3cc(Br)ccc3F)n3ncnc3N2)cc1 (configuration not stated) | 31.6µM* | 3.6 | -14.4 | 12.8 | -3.3% | 21.7
CCOc1ccc(CNC(=O)C2=Cc3cc(Br)ccc3OC2)cc1OC | 1.8% | . | . | . | . | .
CCCOc1cc(C)nc(-c2ccccc2O)n1 | 1.2% | 6.5 | 27.6 | 1.4 | 8.5% | -7.0
